VHR inh abs = VHR1 phosphatase inhibitors, primary screen, biochemical, absorbance, uHTS; recombinant VHR phosphatase, pNPP absorbance; inhibition, % at 13.3 µM; Dual specificity protein phosphatase 3 (Homo sapiens), P51452; 290,000 tested, 0.52% active; in the data active means inhibition above about 50%
PrP UTR inh = inhibition of PrP 5' UTR reporter expression. cell-based PrP 5' UTR mRNA reporter, plate reader. inhibition, % (no concentration beside the values). 340,000 tested, 0.35% active; in the data active means inhibition above about 52%; further: 0 = median of the neutral control wells
MazEF act = activators of E. coli MazEF toxin-antitoxin RNase, primary screen, biochemical, fluorescence, uHTS. activation, % at 20 µM. 350,000 tested, 0.32% active. FAM/BHQ RNA-DNA oligo cleavage fluorescence, 5 h. Endoribonuclease toxin MazF (Escherichia coli (strain K12)), P0AE70; in the data active means activation above about 50%
PfHsp40 yeast = rescue of yeast from PfHsp40 toxicity, primary screen, S. cerevisiae, ATP luminescence; S. cerevisiae expressing PfHsp40, growth rescue; growth rescue, % at 12.5 µM; 340,000 tested, 0.68% active; AID 504582, 2011; in the data active means growth rescue above about 28%, passing the limit was not always enough; inconclusive means no clear call, values can overlap the other calls;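 further: yeast W303a lacking pdr1 and pdr3 grown in galactose medium; growth measured after three days at 30 °C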
BJeLR lethal = MLPCN primary cell-based screen for lethality selective to Ras in HRASV12 cells | BJeLR (HRASV12) viability, CellTiter-Glo ATP luminescence, 48 h | 300,000 tested, 0.17% active | AID 1554, 2009 | inhibition, % (test concentration not listed); in the data active means inhibition above about 50%; inconclusive means no clear call, values can overlap the other calls
PrPC surface inh = inhibitors of human cell surface prion protein PrPC, primary screen, cell-based, TR-FRET; 370,000 tested, 0.43% active; AID 720596, 2013; TR-FRET read-out; inhibition, % at 13.8 µM; Major prion protein (Homo sapiens), P04156; in the data active means inhibition above about 24%; further: 0% = median of the test wells and 100% = reference compound wells
PrP 5UTR single = prion 5' UTR mRNA inhibition, cherry-pick retest; shares compounds with PrP UTR inh; cell-based prion protein 5' UTR reporter, plate reader; 1,100 tested, 48% active; inhibition, % at 2.5 µM; AID 504592, 2011; in the data active means inhibition above about 54%; inconclusive means no clear call, values can overlap the other calls
PrPC TRFRET cf = confirmation of inhibitors of cell surface human prion protein, confirmation, cell-based, TR-FRET | shares compounds with PrPC surface inh | cell surface PrPC level | inhibition, % at 13.8 µM | 1,500 tested, 65% active; in the data active means inhibition above about 25%
LD9 cytotox = cytotoxicity in LD9 cells, cytotoxicity control for cell surface PrPc inhibitor project, cell-based, luminescence, high throughput; shares compounds with PrPC surface inh; luminescence viability; inhibition, % at 13.8 µM; 1,500 tested, 29% active; AID 743201, 2013; in the data active means inhibition above about 9.5%
The depositor's hits bear a star; ? = inconclusive; · = no result shown; ! = not confirmed by another sample. Only some compounds are listed: those with a hit (about 2.1% of all), similar ones and a draw of the others.

SMILES	VHR inh abs	PrP UTR inh	MazEF act	PfHsp40 yeast	BJeLR lethal	PrPC surface inh	PrP 5UTR single	others
CC(=O)c1cc2ccc(O)cc2oc1=O	17	·	-26	0	5	10	·
O=C(NCc1ccccc1)c1ccc(NC(=O)C2CCCO2)cc1 (configuration not stated)	1	-6	-6	1	2	-2	·
COc1ccc(-n2c(Cn3c(=O)sc4ccccc43)nnc2SCC(=O)N2CCCCC2)cc1	21	11	8	1	·	-9	·
COC(=O)[C@]12C[C@H](CC(=O)NCCCCc3ccccc3)C(=O)N(CCc3ccc(OC)c(OC)c3)C1=C[C@H](C(C)C)O[C@@H]2C1CC1	·	·	·	·	·	-4	·
O=C(NC1=NCCS1)C1COc2ccccc2O1 (configuration not stated)	21	72*	1	1	10	-2	77*
COc1cc(OC)c(N(C)S(=O)(=O)c2cccc(C(=O)Nc3nccs3)c2)cc1Cl	·	-8	-1	2	·	-3	·
CCOC(=O)c1ccc(NC(=O)Nc2ccon2)cc1	-17	66*	-2	0	58*	7	79*
O=c1c2ccccc2nc2c3ccccc3c(NCc3cccnc3)nn12	26	1	-6	0	13	-1	·
Cc1ccc(NC(=S)N2CCC(NC(=O)c3ccc(C)cc3)CC2)cc1	-26	-22	12	-1	-4	0	·
CC1CCCN(c2ncnc3c2cnn3-c2ccc(Cl)cc2)C1 (configuration not stated)	14	88*	-2	-1	1	-3	84*
COc1ccc(C[C@H]2NC[C@H](O)[C@H]2OC(C)=O)cc1	·	92*	4	0	82*	89*	96*	PrPC TRFRET cf=102*;LD9 cytotox=47*
COc1ccc(-n2c(Cc3cc(=O)[nH]c(=O)[nH]3)nnc2SCC(=O)Nc2ccccc2)cc1	9	57*	6	0	6	-7	9
CC(C)CCCCCCCCCCCCC(=O)NCC(=O)NC1C(C)OC(Nc2ncnc3nc[nH]c23)C(O)C1O (configuration not stated)	·	75*	-76	-1	·	25*	77*	PrPC TRFRET cf=79*;LD9 cytotox=33*
Cc1ccc2nc(/C(C#N)=C\c3ccc([N+](=O)[O-])o3)[nH]c2c1	24	-25	10	5	18	-4	·
COc1ccc(C(=O)Nc2ccc3c(c2)nc(CN2CCN(C(C)=O)CC2)n3C)cc1	19	-7	3	-1	-3	-4	·
CCCCCc1ccc(-c2n[nH]c(=O)c3ccccc23)cc1	·	·	·	·	·	-10	·
O=C1NC2C(=CC(O)C(O)C2O)c2cc3c(c(O)c21)OCO3 (configuration not stated)	·	88*	5	0	·	89*	95*	PrPC TRFRET cf=97*;LD9 cytotox=55*
CC(C)(C)c1ccc(/C=N/Nc2cccc(C(=O)O)c2)cc1	3	60*	-2	1	-7	-5	54*
COC(=O)CN1CCN(C(=O)c2nocc2C)CC1	·	·	·	·	·	0	·
NS(=O)(=O)c1ccc(CNS(=O)(=O)c2ccc3ccccc3c2)cc1	10	-9	-3	-1	-6	-1	·
Cc1cccc2cc(C#N)c(SCC(=O)N3CC(=O)Nc4ccccc43)nc12	3	64*	38	0	54*	29*	81*	PrPC TRFRET cf=70*;LD9 cytotox=16*
CC(O)(c1cccnc1)c1nc(-c2ccc3ccccc3c2)cs1 (configuration not stated)	·	·	·	·	·	1	·
COc1cc(C2c3[nH]c4ccccc4c3CC3COC(=O)N32)cc(OC)c1O (configuration not stated)	·	59*	5	-1	·	4	90*
COc1cc2c(C#N)c(N3CCOCC3)nc(N)c2c(N)n1	-1	3	20	-1	-17	2	·
CC1CCCN(CCCNC(=O)c2ccc(NC(=O)C3=CSCCO3)cc2)C1 (configuration not stated)	2	-15	7	0	-9	-6	·
SMILES	VHR inh abs	PrP UTR inh	MazEF act	PfHsp40 yeast	BJeLR lethal	PrPC surface inh	PrP 5UTR single	others
Nc1nc(F)nc2c1ncn2[C@@H]1O[C@H](CO)[C@@H](O)[C@H]1O	·	94*	6	-3	97*	45*	94*	PrPC TRFRET cf=44*;LD9 cytotox=54*
CCCn1c(CN2CCN(C(=O)OCC)CC2)nc2cc([N+](=O)[O-])ccc21	-3	-14	-4	-1	-9	-12	·
CC(=O)OCC12CC(OC(=O)CC(C)C)C(C)=CC1OC1C(O)C(OC(C)=O)C2(C)C12CO2 (configuration not stated)	·	91*	2	·	·	87*	93*
CN(C)c1ccc(/C=N/Nc2cccc(C(=O)O)c2)cc1	13	93*	-3	2	-6	-2	92*
CC1CCCCN1CCCNC(=O)c1cc(Br)c(Br)[nH]1 (configuration not stated)	25	82*	3	0	1	-10	6
O=C(O)C(Cc1ccccc1)n1c(=S)[nH]c2ccccc2c1=O (configuration not stated)	16	6	7	0	-7	6	·
Cc1nc(C(F)(F)F)ccc1C(=O)N1CCC(C)(C(=O)NS(=O)(=O)C2CC2)C1 (configuration not stated)	·	·	·	·	·	1	·
c1ccc2cc(Cn3ccc4ccc(-c5ccc6ccn(Cc7ccc8ccccc8c7)c6c5)cc43)ccc2c1	·	·	·	·	·	-4	·
Cc1ccc(C(=O)n2c(N)nc3ccccc32)cc1	10	74*	1	-1	34	25*	55*	PrPC TRFRET cf=-3;LD9 cytotox=3
CN(C(=O)CSc1nc(-c2ccccc2)cs1)C1CCS(=O)(=O)C1 (configuration not stated)	0	85*	8	0	-6	0	-30
CCC/C=C/c1ccc(CN2C(C(C)C)C(=O)N(Cc3cn(CC4CCCCC4)nn3)CCS2(=O)=O)cc1 (configuration not stated)	·	·	0	·	·	-1	·
CCCCCCCCN1C(=O)[C@H](CC(=O)NCc2cccc(C(F)(F)F)c2)C[C@@]2(C(=O)OCC)CCC=C12	·	·	·	·	·	-4	·

High-throughput results from PubChem BioAssay.
